Measured values: PubChem BioAssay (NCATS)
Values joined by “and” are separate entries in the source; they are usually repeats but may differ in a detail not shown here. Identical values can stand only once. Records with an inconclusive call do not appear. More than one record can exist for a structure, and the calls need not agree. Active and inactive are the calls of the source. Calls follow the shape of the dose curve; as a rule, active = well fitted cell-killing curve with a large enough effect; inconclusive = small, poorly fitted or top-dose-only effect, or effect the other way; inactive = no such curve, though single readings can be large or run the other way.
Potency is read from the fitted curve at half-maximal effect.

Test: Viability qHTS for spleen associated tyrosine kinase inhibitor (SYKi) naive MV4-11 cells (AID 1963823); also: nearly all actives have a fitted effect of over 40% in size
Settings: MV4-11 AML viability, CellTiter-Glo luminescence, 72 h; series mostly up to 45 µM; viability (% of control): at the top concentration
Text: Department of Medicine, Hematology/Oncology
University Hospital Frankfurt, Germany.
Trials have shown promising clinical activity of the selective SYK inhibitor entospletinib in patients with high expressing HOXA9/MEIS1 acute leukemias. As the development of resistance mechanisms is a common problem in the use of targeted drugs, we performed a chemical library screen to identify drug sensitivities in SYK inhibitor resistant AML cells. […] Glucocorticoids are potent immunosuppressants which work in part by inhibiting the transcription of cytokine genes.
Described herein is a viability screen to look for activity in the SYK inhibitor naive cell line against four NCATS compound libraries (MIPE 5.0, NPC, NPACT, and Kinase) totaling 11372 compounds. Active hits were reacquired for confirmation and further secondary assay testing.
SEQUENCE No. (e.g., 1, 2, 3, etc.); […] (e.g., Cells, Incubation, Reagent, etc.); VALUE; DESCRIPTION.
1; Media; 2uL; white, solid-bottom Corning assay plate.
2; Compounds; 23nL; Echo acoustic dispenser.
3; Cell; 5uL; 500 cells per well.
4: Incubation; 72hr; 37 C, 5% CO2, 95% humidity.
5; Reagent; 3uL; CellTiter-Glo reagent (Promega).
6; Incubation; 10min; room temperature.
7; Detection; Luminescence; ViewLux plate reader (PerkinElmer).
NOTES (numbers refer to Sequence numbers above
1. Quantitative high-throughput screening (qHTS) of small molecule compounds was conducted on naive SYKi MV4-11 cell line.
2. Twenty-three nanoliter of small molecule compounds were added to each assay plates using the Echo acoustic dispenser (Beckman Coulter).
3. Cells were seeded into the assay plates at a final density of 500 cells in 5uL of media per well using the Multi-drop Combi dispenser.
4. Plates were covered with stainless steel gasketed lids and incubated for 72 hours at standard cell culture conditions.
5. Viability was assessed by adding 3uL of CellTiter-Glo detection reagent (Promega).
6. Plates were covered with gasket lids and incubated for 10 minutes at room temperature.
7. Luminescence was measured on a ViewLux plate reader (PerkinElmer).
With `C[C@H]1C(=O)O[C@@H]2CCN3CC=C(COC(=O)[C@](C)(O)[C@]1(C)O)[C@H]23` the “viability (% of control)” value was 77.6% (inactive). With `C[C@H]1CCC[C@H](O)CCC/C=C/c2cc(O)cc(O)c2C(=O)O1` the Potency was 7.31 µM (active). For `O=C(CCCN1CCC2(CC1)C(=O)NCN2c1ccccc1)c1ccc(F)cc1`, the “viability (% of control)” value was 62.5% (inactive). In the case of `C=C1C[C@]2(O)[C@@]3(C)CCC(=O)C(C)(C)C3=C(O)C(=O)[C@@]2(C)[C@@H]2C(=O)O[C@@](C)(C(=O)OC)C(=O)[C@@]12C`, the “viability (% of control)” value is reported as 69.6% [at 17.3 µM] (inactive). For `C=CCN1C[C@H](C)N([C@H](c2ccc(C(=O)N(CC)CC)cc2)c2cccc(OC)c2)C[C@H]1C`, the Potency was “inactive”. For `CC[C@@H](C)[C@H]1C(=O)O[C@H](C(C)C)C(=O)N(C)[C@@H]([C@@H](C)CC)C(=O)O[C@H](C(C)C)C(=O)N(C)[C@@H]([C@H](C)CC)C(=O)O[C@H](C(C)C)C(=O)N1C`, the Potency was 1.22 µM (active). For `C[C@H]1C(=O)O[C@H]2[C@H](O)[C@]34C5OC(=O)[C@]3(O[C@@H]3OC(=O)[C@H](O)C34[C@H](C(C)(C)C)[C@H]5O)C12O` (stereo not given in full), the “viability (% of control)” value was 93.7% [at 17.3 µM] (inactive). With `CS(=O)(=O)c1ccc(C(=O)C2C(=O)CCCC2=O)c([N+](=O)[O-])c1` the Potency was 6.24 µM (active). In the case of `O=C1Nc2ccc3ncsc3c2/C1=C/c1cnc[nH]1`, the Potency is reported as 0.082 µM (active). With `CN1C(=O)NC(=O)C(C)(C2=CCCCC2)C1=O` (stereo not given) the “viability (% of control)” value was 66.3% (inactive). For `NCC(O)c1ccc(O)cc1` (stereo not given), the “viability (% of control)” value was 84.8% (inactive). For `CO[C@H]1[C@@H](O)[C@@H](C)O[C@@H](O[C@@H]2C=C3C(OC(C)=O)CC4(O)C(CC[C@]5(C)[C@@H](C6=CC(=O)OC6)CC[C@]45O)[C@@]3(C)CC2)[C@@H]1O` (stereo not given in full), the Potency was 0.0685 µM (active). In the case of `CN1C(=O)C(Cc2ccc3ccccc3c2)N=C(c2ccc(O)cc2)c2cc(Cl)ccc21` (stereo not given), the Potency is reported as 20.6 µM (active). In the case of `COC(C)(C)CCCC(C)C/C=C/C(C)=C/C(=O)OC(C)C` (stereo not given), the “viability (% of control)” value is reported as 99.4% (inactive). For `[N-]=[N+]=CC(=O)OC[C@H](N)C(=O)O`, the “viability (% of control)” value was 82.8% (inactive). With `CC(CC(C(N)=O)(c1ccccc1)c1ccccc1)N(C)C` (stereo not given) the “viability (% of control)” value was 84.5% (inactive). For `C=C(CO)C(=O)O[C@H]1C/C(C)=C/CC/C(CO)=C/[C@H]2OC(=O)C(=C)[C@H]12`, the “viability (% of control)” value was 84.4% (inactive). For `CC(C)c1cccc(C(C)C)c1O`, the “viability (% of control)” value was 52.7% (inactive). For `N#CC(O[C@@H]1O[C@H](CO)[C@@H](O)[C@H](O)[C@H]1O)c1ccccc1` (stereo not given in full), the “viability (% of control)” value was 73.2% (inactive). For `COc1ccc(OC)c(CC(C)N)c1` (stereo not given), the “viability (% of control)” value was 83.4% [at 91.9 µM] (inactive). With `CCCCCCC1C(=O)O[C@H](C)[C@H](NC(=O)c2cccc(NC=O)c2O)C(=O)O[C@@H](C)[C@@H]1OC(=O)CC(C)C` (stereo not given in full) the Potency was 0.517 µM (active). For `C[C@]12CC[C@H]3[C@@H](CC[C@@]45O[C@@H]4C(O)=C(C#N)C[C@]35C)[C@@H]1CC[C@@H]2O`, the Potency was 10.5 µM (active). With `Cc1ccc(Cl)c(O)c1` the “viability (% of control)” value was 62.7% (inactive). In the case of `CN1[C@H]2CC(O)C[C@H]1[C@H]1O[C@H]12` (stereo not given in full), the “viability (% of control)” value is reported as 89.2% (inactive). In the case of `C[C@]12CC[C@H]3[C@@H](CCC4=CC(=O)CC[C@@H]43)[C@@H]1CC[C@@H]2O`, the “viability (% of control)” value is reported as 63.4% (inactive). For `CNC(=O)N1N=C(c2ccc(N)cc2)c2cc3c(cc2CC1C)OCO3` (stereo not given), the Potency was 1.84 µM (active). In the case of `COc1cc2c(cc1F)C(c1ccccc1Cl)=Nc1c(n[nH]c1C)N2`, the Potency is reported as 0.517 µM (active). For `CCCCCCCCC(=O)NCc1ccc(O)c(OC)c1`, the “viability (% of control)” value was 13.3% (inactive). With `Clc1cccc(N2CCNCC2)c1` the “viability (% of control)” value was 75.9% (inactive). With `O=C(N[C@H]1CN2CCC1CC2)c1cc2cccc(Cl)c2s1` the Potency was 14.6 µM (active). With `Clc1cccc(SC2CCNCC2)n1` the “viability (% of control)” value was 77% (inactive). For `CC[C@H]1C[C@@H]2CC[C@@H](O2)[C@@H](C)C(=O)O[C@H](CC)C[C@H]2CC[C@H](O2)[C@H](C)C(=O)O[C@@H](C)C[C@@H]2CC[C@@H](O2)[C@@H](C)C(=O)O[C@H](CC)C[C@H]2CC[C@H](O2)[C@H](C)C(=O)O1`, the Potency was 0.0122 µM (active). With `CC(C)N(CCNC(=O)CN1CCCC1=O)C(C)C` the “viability (% of control)” value was 79.9% (inactive). With `CC(C)(C)NC[C@H](O)c1ccc(O)cc1Cl` the “viability (% of control)” value was 77.7% (inactive). For `CCNC(=O)CC1N=C(c2ccc(Cl)cc2)c2cc(OC)ccc2-n2c(C)nnc21` (stereo not given), the Potency was 14.8 µM (active) and inactive and 517 nM (active). In the case of `CN1C(=O)[C@@H](Cc2c[nH]c3ccccc23)N=C(c2ccccc2F)c2ccccc21`, the Potency is reported as 20.6 µM (active). In the case of `CC(=O)OCC1=C(C(=O)O)N2C(=O)[C@@H](N)[C@H]2SC1`, the Potency is reported as “inactive”. With `CC[C@H]1C2CC3[C@@H]4N(C)c5ccccc5[C@]45C[C@@H]([C@H]2[C@H]5O)N3[C@@H]1O` the “viability (% of control)” value was 59.8% (inactive). In the case of `C/C=C(\C)C(=O)N[C@@H](c1ccccc1)[C@@H](O)C(=O)O[C@H]1C[C@@]2(O)[C@@H](OC(=O)c3ccccc3)[C@@H]3[C@]4(OC(C)=O)CO[C@@H]4C[C@H](O)[C@@]3(C)C(=O)[C@H](OC(C)=O)C(=C1C)C2(C)C`, the Potency is reported as 0.0209 µM (active). In the case of `C/C=C(\C)C(=O)OC1CC2C(CC=C3CC(OC4CC(OC)C(OC5CC(OC)C(OC6OC(C)C(OC7OC(CO)C(O)C(O)C7O)C(OC)C6O)C(C)O5)C(C)O4)CCC32C)C2(O)CCC(C(C)=O)C12C` (stereo not given), the viability (% of control) is reported as 73.7% [at 9.25 µM] (inactive).
